# Compounds with a hit are over-represented: about 11% of the library has one in this group of screens.
# IMPase inh – qHTS Assay for Identifying the Cell-Membrane Permeable IMPase Inhibitors. Inositol monophosphatase 1 (Rattus norvegicus), P97697. CHO-M1 cells, IP1 accumulation, HTRF TR-FRET ratio. inhibition (IP1 accumulation), % at 46.1 µM. 120,000 tested, under 10 active. AID 901, 2007; active = well fitted curve in the direction sought with a large enough effect in the signal ratio, not every such curve was filed as active; inconclusive = small, poorly fitted or top-dose-only effect, or a change in a side signal; inactive = no such curve, though single readings can be large or run the other way; the % refers to the signal ratio;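 note: cells stimulated with carbachol in lithium chloride buffer; plate controls were DMSO basal wells for no effect and reference inhibitor wells for full effect; higher means more IMPase inhibition seen as more IP1 and lower FRET ratio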
#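 Seeded CHO-M1 cells were dosed with compound at up to 46 uM, stimulated with carbachol for 30 min, then lysed in IP-One detection reagents. Higher IP1 lowers the TR-FRET signal.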
# ALDH1A1 block – qHTS Assay for Inhibitors of Aldehyde Dehydrogenase 1 (ALDH1A1); Potency, µM (highest dose often 75.3 µM), without a hit: at the top dose activity, negative = inhibition, usual class: inhibitors; Purified ALDH1A1, NADH fluorescence, propionaldehyde substrate; Aldehyde dehydrogenase 1A1 (Homo sapiens), P00352; actives 7.3% (n = 220,000); active = well fitted inhibition curve with a large enough effect, not every such curve was filed as active; inconclusive = small, poorly fitted or top-dose-only effect, or another doubt; inactive = no such curve, though single readings can be large or run the other way;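 note: potency is the fitted concentration of half-maximal effect; plate controls were no enzyme wells and a reference inhibitor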
# Target sequence (P00352 whole entry, looked up): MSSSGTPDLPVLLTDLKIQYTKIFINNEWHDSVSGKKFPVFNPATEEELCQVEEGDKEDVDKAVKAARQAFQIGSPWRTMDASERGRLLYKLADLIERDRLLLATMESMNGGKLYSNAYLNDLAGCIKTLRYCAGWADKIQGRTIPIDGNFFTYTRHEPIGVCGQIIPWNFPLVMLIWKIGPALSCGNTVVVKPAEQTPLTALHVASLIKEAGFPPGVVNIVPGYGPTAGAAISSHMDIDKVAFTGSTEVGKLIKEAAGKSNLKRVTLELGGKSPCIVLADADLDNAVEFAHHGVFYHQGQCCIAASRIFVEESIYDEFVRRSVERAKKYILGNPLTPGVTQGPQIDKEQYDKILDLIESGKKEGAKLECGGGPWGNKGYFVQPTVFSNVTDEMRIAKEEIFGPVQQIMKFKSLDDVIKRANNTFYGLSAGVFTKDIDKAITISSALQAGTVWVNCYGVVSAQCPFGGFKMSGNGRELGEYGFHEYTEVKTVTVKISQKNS
# PNC inhibitor – High Content Assay for Compounds that inhibit the Assembly of the Perinucleolar Compartment; PC3M PTB-GFP, PNC prevalence imaging, 16 h; hits give low values; activity change (PNC), negative = inhibition, % at 10 µM; actives 3.1% (n = 140,000); AID 2417, 2010;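 active = readout at or below -70, meaning at least 70% loss of cells showing the perinucleolar compartment, a nuclear body marking cancer cells; inconclusive = readout between -30 and a set limit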;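 note: plate controls were DMSO wells for no effect and camptothecin positive control wells for full effect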
#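 Read-out is percentage of cells bearing a perinucleolar compartment, from automated 20x imaging of fixed, Hoechst-stained PC3M PTB-GFP cells. Cells were seeded 4 h, then exposed 16 h to compound (23 nl of library stock) in duplicate plates.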
# HPGD inh – qHTS Assay for Inhibitors of HPGD (15-Hydroxyprostaglandin Dehydrogenase). 15-hydroxyprostaglandin dehydrogenase [NAD(+)] (Homo sapiens), P15428. purified HPGD, NADH fluorescence kinetic, PGE2 substrate. Potency, µM, inactives show at the highest dose activity change, negative = inhibition, usual class: inhibitors. actives 4.3% (n = 150,000); active = well fitted inhibition curve with a large enough effect, not every such curve was filed as active; inconclusive = small, poorly fitted or top-dose-only effect, or another doubt; inactive = no such curve, though single readings can be large or run the other way; note: potency is the fitted concentration of half-maximal effect
# Target sequence (P15428 whole entry, looked up): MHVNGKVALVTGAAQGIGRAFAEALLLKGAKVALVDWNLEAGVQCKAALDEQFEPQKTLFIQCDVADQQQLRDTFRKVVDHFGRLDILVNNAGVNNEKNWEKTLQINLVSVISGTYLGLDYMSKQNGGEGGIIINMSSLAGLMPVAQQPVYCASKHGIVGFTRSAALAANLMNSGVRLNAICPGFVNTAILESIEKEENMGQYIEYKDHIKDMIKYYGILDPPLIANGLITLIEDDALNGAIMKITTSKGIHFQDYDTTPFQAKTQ
#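 NADH formation kinetics: reaction with 30 uM PGE2 and 1 mM NAD+ (final), 20 nM enzyme, Tris-HCl pH 8 with Tween 20, after 15 min compound preincubation at room temperature. Fluorescence change, last versus first of five reads.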
# IMPase Li inh – qHTS Assay for Identifying the Cell-Membrane Permeable IMPase Inhibitors: Potentiation with Lithium; Potency, µM (highest dose often 59.4 µM), without a hit: at the top dose activity, negative = IMPase inhibition, most hits filed as inhibitors; AID 1457, 2008; actives 0.35% (n = 210,000); CHO-M1 cells, IP1 TR-FRET (IP-One), carbachol + lithium;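 note: IP1 builds up when IMPase is blocked and the TR-FRET signal falls; potency is the fitted concentration of half-maximal effect; plate controls were basal vehicle for no effect and high inhibitor control for full effect; nearly all actives have a fitted effect of over 50% in size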
#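 IP1 accumulation measured by competitive TR-FRET in lysed CHO-M1 cells after 30 min compound exposure at 37C, with a small lithium addition to potentiate weak responses. Hill-equation AC50 from ratio and donor-channel data.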
# ALOX12 inhib – qHTS Assay for Inhibitors of 12-hLO (12-human lipoxygenase); Polyunsaturated fatty acid lipoxygenase ALOX12 (Homo sapiens), P18054; purified 12-hLO, xylenol orange hydroperoxide absorbance; Potency, µM (series often up to 57.1 µM), for the others: top-dose activity change, negative = inhibition, usual class: inhibitors; actives 0.12% (n = 150,000); AID 1452, 2008; note: potency is the fitted concentration of half-maximal effect; nearly all actives have a fitted effect of over 55% in size
#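 Purified human 12hLO (150 nM final) was preincubated with compounds for 15 min at room temperature in 25 mM Hepes pH 7.0, 0.01% Triton X-100, then reacted with 40 uM arachidonic acid for 30 min. Hydroperoxide was detected with ferrous iron/xylenol orange.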
# Numbers without * were called inactive; ? = inconclusive; . = no result shown; [ ] = another dose, or the depositor's remark. Unless noted, calls come from the whole dose curve; as a rule, active = well fitted curve in the direction sought with a large enough effect; inconclusive = small, poorly fitted or top-dose-only effect, or another doubt; inactive = no such curve, though single readings can be large; an effect the other way counts as inactive or inconclusive. Unless noted, % is set by controls: 0 for no effect and ±100 for the full control effect.
SMILES,IMPase inh,ALDH1A1 block,PNC inhibitor,HPGD inh,IMPase Li inh,ALOX12 inhib
CCNC(=S)N/N=C1\C(=O)c2cccc3cccc1c23,1,10µM*,-2,-15%,21%[38.3 µM],-4%
CCOC(=O)CSc1nc2sc3c(c2c(=O)[nH]1)CCCC3,-1,0%,-2,16µM*,-11%[38.3 µM],-9%
COCCCn1c(SCC(=O)NCc2ccccc2)nc2ccccc2c1=O,2,4%,-100*,-24%,10%,-4%
O=C1CC(c2c(F)cccc2Cl)C2=C(COC2=O)N1 (stereo not drawn),11[1.84 µM],?,?,-4%,32%[38.3 µM],-2%
Cc1ccc(-c2onc3ccc(Cl)cc23)cc1,.,-1%,?,-5%,8%,-3%
COC(=O)CCc1n[nH]c(=O)[nH]c1=O,2,4%,34,-4%,0%[38.3 µM],-2%
CC(C)CC(NC(N)=O)C(=O)OCC(=O)Nc1ccc(OC(F)F)cc1 (stereo not drawn),.,4%,.,.,18%,.
O=c1ncn(-c2ccc(F)cc2)c2ncccc12,1,2%,-12,-6%,13%[38.3 µM],4%
Cc1ccc(O)c(NC(=O)CCCC(=O)O)c1,3,12%,-101*,-6%,0%[38.3 µM],-3%
O=C1c2c(O)ccc([N+](=O)[O-])c2C(=O)c2c([N+](=O)[O-])ccc(O)c21,.,3%,.,?,41%,-2%
Cc1ccc(S(=O)(=O)N2CCN(C(=O)CSc3nc4ccccc4c(=O)[nH]3)CC2)cc1,-10,3.2µM*,?,-15%,?,-5%
O=C(Cc1ccccc1)Nc1cccc(N2C(=O)C=CC2=O)c1,.,0.71µM*,?,3.5µM*,20%,-12%
O=C(O)c1ccc(C(=O)O)c(C(=O)O)c1.[NH-][C@@H]1CCCC[C@@H]1[NH-].[Pt],.,-8%[13.5 µM],.,-7%,-18%,1%[11.4 µM]
Cc1ccsc1/C=N/n1c(-c2cccnc2)n[nH]c1=S,6,?,?,?,5%[38.3 µM],-1%
NC(=O)COC(=O)c1cccnc1Nc1ccccc1F,.,11µM*,.,.,27%,.
CCOC(=O)CCCCC(=O)c1[nH]c(=O)[nH]c1CSc1nc(C)cc(C)n1,6,-2%,?,-6%,-6%[38.3 µM],5%
CCCn1c(SCC(=O)Nc2ccc(OCC)cc2)nnc1C(C)C,3,-7%,188,-19%,2%,1%
COC(=O)C/C=C\[C@@H](C)[C@@H](/C=N\OC[C@@H]1O[C@H](c2ccccc2)C=C[C@@H]1Oc1ccc(OC)cc1)OC,.,-10%[13.5 µM],.,.,.,.
CC(=O)OCCCNc1cc(Sc2nc3ccccc3s2)c2nonc2c1[N+](=O)[O-],-1,11µM*,16,2.5µM*,22%,6%
CCC1(c2ccc(Cl)cc2)NC(=S)N(c2ccc(C)cc2)N1 (stereo not drawn),.,28µM*,1,?,-4%,-10%
C=CCOC(=O)C(C(C)=O)C(NC(=O)OC)c1cccc(C)c1 (stereo not drawn),.,8%[13.5 µM],.,.,.,.
COc1ccc(C(=O)C2CCCN(Cc3c(C)[nH]c4ccccc34)C2)c(OC)c1 (stereo not drawn),.,25µM*,.,.,21%,.
CCN(CC)S(=O)(=O)c1ccc(OC)c(NC(=S)Nc2cccc(C)c2C)c1,.,25µM*,9,1%,3%,1%
C=C(C)CNCCN,.,-15%[13.5 µM],.,-5%,-14%,-2%[11.4 µM]
CC(=O)Oc1cccc(N2C(=O)C3CC=CCC3C2=O)c1 (stereo not drawn),2,4%,?,-3%,21%[38.3 µM],-3%
SMILES,IMPase inh,ALDH1A1 block,PNC inhibitor,HPGD inh,IMPase Li inh,ALOX12 inhib
CCOC(=O)c1ccc(N2NC(=O)/C(=C/c3ccc(OC(=O)c4ccco4)c(OC)c3)C2=O)cc1,.,?,?,13µM*,10%,6%
COc1nc(-c2ccc(C)cc2)ccc1-c1noc(-c2ccc(C(C)(C)C)cc2)n1,3,.,.,.,.,.
COc1ccc(C2C(CC(=O)O)=C(O)C(=O)N2c2ccccc2)cc1 (stereo not drawn),0,18µM*,?,-23%,11%[38.3 µM],-21%
CCNc1ncc2nc(-c3ccc(F)cc3)c(=O)n(-c3ccc(OC)cc3)c2n1,.,?,.,.,-7%,.
Cc1cc(C)n2cc(CSc3ccccn3)nc2n1,.,?,.,.,-3%,.
COc1ccc(C(=O)NC(=S)N2CCC(C)CC2)cc1,-8,?,-5,22µM*,20%[38.3 µM],-29%
CCCS(=O)(=O)c1nnnn1-c1cccc(OC)c1,17,1.4µM*,-5,22µM*,42%[38.3 µM],-3%
CCOC(=O)c1ccccc1OC(=O)CS(=O)c1ccccc1[N+](=O)[O-] (stereo not drawn),.,22µM*,.,.,6%,.
CCOC(=O)N/N=C/c1c(C)nn(-c2ccccc2Cl)c1Cl,4,-1%,-9,?,-3%,-2%
O=c1[nH]c(SCc2cccc(F)c2)nc2c1CCCC2,.,-10%,-17,7.1µM*,-3%,1%
O=C1c2ccccc2C(=O)c2cc(NC(=O)C3CC3)ccc21,-3,?,?,-3%,1%,1%
CCOC(=O)C1=C(c2ccccc2)c2cc(OC)ccc2OC1C(=O)OCC (stereo not drawn),.,?,.,-10%,25%,-4%[0.00818 µM]
COc1ccccc1C(=O)NC(=O)CSc1cccc[n+]1[O-],.,-4%,.,.,7%,.
CC(Oc1ccc(Cl)cc1Cl)C(=O)NCCN1CCOCC1 (stereo not drawn),1,4%,-5,-7%,-13%[38.3 µM],1%
Cc1ccc(Oc2nc3ccccn3c(=O)c2/C=C(\C#N)c2nc3ccccc3s2)c(C)c1,0,.,.,.,.,.
COc1ccc(N(CC(=O)NC2CCCC2)C(=O)Cn2nnc(-c3ccc(C)cc3)n2)cc1,-3,10%,-6,2%,13%,-3%
CCC(C)NC(=O)/C(=C/c1ccco1)c1ccccc1 (stereo not drawn),3,?,-3,25µM*,16%[38.3 µM],-24%
Cn1c(=O)[nH]c(=O)c2c1nc(N1CCCCCC1)n2CC(N)=O,16,14µM*,-19,-5%,11%,5%

# Screening results deposited in PubChem by National Center for Advancing Translational Sciences (NCATS).
